# Laboratory results taken from PubChem BioAssay (NCATS).
# Several values for one entry are separate records, joined by “and”; a condition that tells them apart may be missing. Equal values may be shown once. Results filed as inconclusive are left out. Values without a mark were called inactive. Activity calls are given as the source filed them. Calls come from the whole dose curve; as a rule, active = well fitted curve in the direction sought with a large enough effect; inconclusive = small, poorly fitted or top-dose-only effect, or another doubt; inactive = no such curve, though single readings can be large or run the other way.
# Assay: qHTS Assay for Identifying Gametocytocidal Compounds (AID 743244);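 for max response: actives lower the fluorescent signal which means gametocytes are killed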
# Details: P. falciparum 3D7 stage III-V gametocytes, alamarBlue, 72 h; max response: active compounds read low
# Procedure, shortened: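 Viability read-out was resazurin reduction (alamarBlue, 24 h) measured at Ex 525/Em 598 nm. Beforehand, late-stage (III-V) 3D7 P. falciparum gametocytes at 20,000 cells/well were incubated with compound 72 h at 37C under 5% CO2.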
# % is set by controls: 0 for no effect and ±100 for the full control effect; potency is the fitted concentration of half-maximal effect.
Structure (SMILES),max response,Potency
CO[C@H]1[C@@H](O)C[C@H](O[C@H]2[C@@H](O)C[C@H](O[C@H]3[C@@H](O)C[C@H](O[C@H]4CC[C@@]5(C)[C@H](CC[C@@H]6[C@@H]5C[C@@H](O)[C@]5(C)[C@@H](C7=CC(=O)OC7)CC[C@]65O)C4)O[C@@H]3C)O[C@@H]2C)O[C@@H]1C,-9.7%,–
CC(C)CCC(=O)O[C@H]1CC[C@H]2[C@@H]3CCC4=CC(=O)CC[C@]4(C)[C@H]3CC[C@]12C,13.7%,–
O=c1[nH]cc(N(CCCl)CCCl)c(=O)[nH]1,-3.92%,–
O=C1CN(O)C(c2ccccc2)=c2cc(Cl)ccc2=N1,0.268%,–
O=[N+]([O-])c1cc(I)c(O)c(I)c1,0.0812%,–
CCN(CC)CCO[C@H]1CC[C@@]2(C)C(=CC[C@@H]3[C@@H]2CC[C@]2(C)C(=O)CC[C@@H]32)C1,-4.56%,–
C[C@]12CC[C@H]3[C@@H](CC[C@@]45O[C@@H]4C(O)=C(C#N)C[C@]35C)[C@@H]1CC[C@@H]2O,-8.72%,–
O=C(CCl)c1ccc(Oc2ccc(C(=O)CCl)cc2)cc1,0.618%,–
CCN(CC)C(=O)/C(Cl)=C(\C)OP(=O)(OC)OC,-6.42%,–
CCC1(CC)C(=O)NC(=O)N(C)C1=O,-12.2%,–
O=C1OC2(c3cc(Br)c(O)cc3Oc3c2cc(Br)c(O)[c]3[Hg])c2ccccc21 (stereo unspecified),-1.46%,–
O=C1C[C@@H]2OCC=C3CN4CC[C@]56c7ccccc7N1[C@H]5[C@H]2[C@H]3C[C@H]46 (tested in a mixture with another compound),12.7% and 17.6%,–
CN1CCCC(=C(c2cccs2)c2cccs2)C1,-3.64%,–
C[C@@H](CO)NC(=O)[C@@H]1C=C2c3cccc4[nH]cc(c34)C[C@H]2N(C)C1,-6.08%,–
Cc1ccccc1-n1c(CF)nc2ccc(N)cc2c1=O,-0.397%,–
C[N+]1(C)[C@@H]2CC[C@H]1CC(OC(=O)c1c[nH]c3ccccc13)C2 (stereo partly specified),8.77%,–
CCON=O,-5.54%,–
O=C1C=C2C=C[C@@H]3C[C@@]2(O1)[C@H]1CCCCN31,–,7.08 µM (active)

Structure (SMILES),max response,Potency
CCCCCCC(=O)O[C@H]1CC[C@H]2[C@@H]3CC[C@H]4CC(=O)C=C(C)[C@]4(C)[C@H]3CC[C@]12C,7.58%,–
CNC(=O)OCC[N+](C)(C)C,-1.58%,–
c1ccc2sc(SNC3CCCCC3)nc2c1,27.5%,–
CCCCNCC(O)c1ccc(O)cc1 (stereo unspecified),15.5%,–
COc1ccc(OC)c([C@@H](O)[C@H](C)N)c1,0.514%,–
Clc1ccc(C2(Cn3cncn3)OCCO2)c(Cl)c1,-2.25%,–
C=CCN1CC[C@]23c4c5ccc(O)c4O[C@H]2[C@@H](O)C=C[C@H]3[C@H]1C5,2.17%,–
O=C(NC(=O)c1c(F)cccc1F)Nc1ccc(Cl)c(Oc2ncc(C(F)(F)F)cc2Cl)c1,-9.15%,–
[2H]C([2H])([2H])[C@H](N)Cc1ccccc1,14.3%,–
CCCCC[C@@H](O)C1C(=O)OC(C)[C@H](O)/C=C/C=C/C=C/C=C/C=C(\C)C(O)C(O)C(O)C[C@H](O)C[C@H](O)C[C@H](O)C[C@H](O)C[C@@H]1O (stereo partly specified),0.532% and 10.2%,–
O[C@H]1[C@H]2[C@H](O)CCCN2C[C@H]1O,-8.84%,–
C[C@]12CC[C@H](O)C[C@H]1CC[C@@H]1[C@@H]2CC[C@]2(C)[C@@H](c3ccc(=O)oc3)C[C@H]3O[C@]132,10.6%,–
c1cc2c(c(NC3=NCCN3)c1)CCCC2,-7.43%,–
CCC1(c2ccccc2)C(=O)NC(=O)N(C)C1=O (stereo unspecified),-0.22%,–
CC(C)(O)[C@@H]1[C@H]2OC(=O)[C@@H]1[C@]1(O)C[C@H]3O[C@]34C(=O)O[C@H]2[C@]14C,-7.5% and 15.4%,–
FC(F)OC(F)(F)C(F)Cl (stereo unspecified),-4.54%,–
CN(C)[C@@H]1C(=O)C(C(N)=O)=C(O)[C@@]2(O)C(=O)C3=C(O)c4c(O)ccc(Cl)c4[C@@](C)(O)[C@H]3C[C@@H]12,3.58%,–
CCC1C(C)=NN=C(c2ccc(OC)c(OC)c2)c2cc(OC)c(OC)cc21 (stereo unspecified),2.95%,–
